Hits are enriched below; roughly 2.8% of the tested compounds scored in any of these assays.
Pol beta inh: inhibitors of human DNA polymerase beta; P06746; Pol beta primer extension/strand displacement, fluorescence kinetic; Potency, µM (highest dose often 114 µM), without a hit: at the highest dose activity change, negative = inhibition, usual class: inhibitors; 1.3% of 340,000 active; AID 485314; note: potency is the fitted concentration of half-maximal effect; % is set by controls: 0 for no effect and ±100 for the full control effect
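Human Pol beta at 10 nM; strand-displacement substrate 50 nM final. Compound exposure 15 min at room temperature before start, reaction 10 min at room temperature.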
PI5P4Ka inh: blocks human PI5P4K alpha kinase activity | P48426 | PI5P4Kalpha enzyme, ADP-Glo luminescence, 60 min; stronger effect = lower value | max response, % | 1.2% of 330,000 active; active = max response of -50% or lower; inconclusive = between -30% and -50%; inactive = -30% or higher; note: value at the top dose of about 77 µM; % is set by controls: 0 for no effect and ±100 for the full control effect
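PI5P4Kalpha ADP-Glo assay; 5 microM ATP final; 60 min RT reaction; HEPES pH 7.4/EGTA/CHAPS, 5% DMSO; controls lacking substrate or enzyme; luminescent end-point.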
POLI inh: DNA polymerase iota (human) inhibition; Potency, µM (top dose mostly 115 µM), without a hit: at the highest dose activity, negative = inhibition, actives largely listed as inhibitors; 1% of 390,000 active; Q9UNA4; AID 588590; Pol iota fluorescent replication assay, 10 min; note: potency is the fitted concentration of half-maximal effect
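Pol iota at 10 nM preincubated 15 min with compounds at room temperature; reaction started with fluorescent substrate, 50 nM final. Fluorescence read kinetically at 0 and 10 min; buffer-only wells as negative control.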
Pol eta inh: blocks human DNA polymerase eta activity. 1.2% of 390,000 active. Potency, µM (titrated, usually from 114 µM), for inactives: top-dose activity change, negative = inhibition, hits mostly inhibitors. recombinant Pol eta, fluorescent DNA replication assay; note: potency is the fitted concentration of half-maximal effect; % is set by controls: 0 for no effect and ±100 for the full control effect
Target sequence (Q9Y253 whole entry, looked up): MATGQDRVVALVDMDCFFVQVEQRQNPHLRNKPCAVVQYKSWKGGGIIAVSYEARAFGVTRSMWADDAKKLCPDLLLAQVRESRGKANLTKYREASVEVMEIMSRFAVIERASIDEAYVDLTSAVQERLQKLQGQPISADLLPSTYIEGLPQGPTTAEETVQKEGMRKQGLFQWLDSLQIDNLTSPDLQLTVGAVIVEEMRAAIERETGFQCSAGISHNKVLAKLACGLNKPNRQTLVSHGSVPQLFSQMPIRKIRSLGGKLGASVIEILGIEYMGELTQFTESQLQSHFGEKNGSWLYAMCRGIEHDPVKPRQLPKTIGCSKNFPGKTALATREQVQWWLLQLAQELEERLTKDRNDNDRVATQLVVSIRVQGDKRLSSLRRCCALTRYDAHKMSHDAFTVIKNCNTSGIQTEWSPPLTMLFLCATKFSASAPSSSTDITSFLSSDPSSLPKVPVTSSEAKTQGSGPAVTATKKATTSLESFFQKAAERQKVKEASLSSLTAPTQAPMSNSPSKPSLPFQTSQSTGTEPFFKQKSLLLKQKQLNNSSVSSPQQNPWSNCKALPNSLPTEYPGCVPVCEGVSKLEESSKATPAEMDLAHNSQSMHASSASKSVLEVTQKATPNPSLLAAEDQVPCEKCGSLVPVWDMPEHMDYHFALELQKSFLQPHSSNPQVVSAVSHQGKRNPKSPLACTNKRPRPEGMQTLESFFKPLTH
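Pol eta at 10 nM preincubated with compounds 15 min at room temperature; reaction started with fluorescent substrate (50 nM final) and read kinetically at 0 and 10 min.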
POLK inh: blocks human DNA polymerase kappa activity; Q9UBT6; purified Pol kappa, fluorescent DNA synthesis assay, 10 min; Potency, µM (titrated, usually from 107 µM), for the others: top-dose activity, negative = inhibition, actives largely listed as inhibitors; 0.53% of 400,000 active; AID 588579; note: potency is the fitted concentration of half-maximal effect; % is set by controls: 0 for no effect and ±100 for the full control effect
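Pol kappa 10 nM + cpd, 15 min RT; start w/ substrate 50 nM final; fluorescence kinetic read, 0 and 10 min. Neg ctrl: buffer, no enzyme.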
WRN inhibitor: blocks human WRN helicase; Q14191; WRN helicase unwinding, fluorescent forked duplex, kinetic; Potency, µM (titrated, usually from 114 µM), inactives show at the highest dose activity change, negative = inhibition, hits mostly inhibitors; 0.46% of 360,000 active; AID 651768; note: potency is the fitted concentration of half-maximal effect; % is set by controls: 0 for no effect and ±100 for the full control effect; nearly all actives have a fitted effect of over 55% in size
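Screening of the MLSMR collection measured strand separation of a quenched forked DNA duplex (100 nM) by 20 nM WRN with 2 mM ATP, all final. Compounds were preincubated with enzyme 15 min at room temperature.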
* = called active by the depositor; ? = inconclusive; / = no result shown; ! = not active in a repeat; [ ] = another dose, or the depositor's remark. Unless noted, calls come from the whole dose curve; as a rule, active = well fitted curve in the direction sought with a large enough effect; inconclusive = small, poorly fitted or top-dose-only effect, or another doubt; inactive = no such curve, though single readings can be large; an effect the other way counts as inactive or inconclusive.

SMILES	Pol beta inh	PI5P4Ka inh	POLI inh	Pol eta inh	POLK inh	WRN inhibitor
Cc1nc2c(C(=O)NCCC(C)C)c[nH]n2c(=O)c1Cc1ccccc1F	71µM*	/	?	-3%	-12%	-9%[57.1 µM]
Oc1c(/C=C/C=C/C=Nc2ccccc2)sc(=S)n1Cc1ccccc1	-58%	-79*	25µM*	?	79µM*	-30%
O=C(CN1CCN(Cc2ccccc2)CC1)Nc1cccc(Cl)c1Cl	/	19	/	-15%	/	-6%
O=C1NN(c2ccccc2)C(=O)/C1=C\c1cccn1-c1ccc(Cl)c([N+](=O)[O-])c1	?	-63*	?	20µM*	?	-11%[57.1 µM]
CCOC(=O)c1c(N2C(=O)Nc3ccccc3N2O)n[nH]c1-c1cccc(Cl)c1	17%	-66*	48%	-10%	-6%	-5%
COc1ccc(CNC(=O)c2cc(-c3ccncc3)nc3c(C)cc(C)cc23)cc1OC	?	-8	65%	-16%	-8%	-18%
NS(=O)(=O)c1cccc(NC(=O)c2ccc3nc[nH]c3c2)c1	50µM*	?	?	79µM*	?	?
Cc1ccc(SCc2cc(=O)n3ccsc3n2)c(C)c1	28µM*	/	/	/	/	/
CC(=O)Nc1ccc(NC(=O)c2ccc3c(c2)NC(=O)c2ccccc2S3)cc1	8%	/	-12%	-23%	5%	/
CCOC(=O)c1cc(C#N)c(=S)[nH]c1C	2%	-26	?	3%	-34%	-7%
CC(C)CC1C(C#N)=C(N)Oc2n[nH]c(-c3ccccc3)c21 (stereo unspecified)	-19%	-57*	45%	-28%	-2%	-14%
Cc1ccc2c(CN3CCN(C(=O)c4ccc(F)cc4)CC3)cc(=O)oc2c1	-2%	/	-1%	19%	-10%	/
NC(=S)N=Nc1ccc(NN=C(N)N)cc1	-4%	-84*	?	-14%	?	?
COCCn1c(NC(=S)NC(=O)C23CC4CC(CC(C4)C2)C3)cc(=O)[nH]c1=O	17%	?	29%	-28%	2%	4%
Cc1nn(-c2ccccc2)c(C)c1NC(=O)COC(=O)c1cccc(OC(F)F)c1	/	4	25%	-13%	-4%	-5%
O=c1cc(-c2ccc(O)cc2)oc2cc(O)c([C@@H]3O[C@H](CO)[C@@H](O)[C@H](O)[C@H]3O)c(O)c12	/	12	2%	9%	-10%	-8%
Cc1ccccc1N1CC(=O)N(c2ccccc2C)CC1=O	6%	2	9%	5%	-18%	-3%
CCOc1ccc(NC(=O)c2ccc3[nH]c(=O)c(=O)[nH]c3c2)cc1	9%	0	54%	-6%	2%	1%
O=C1CSC(=S)N1/N=C/c1ccc(Cl)c([N+](=O)[O-])c1	22µM*	/	/	/	/	/
COc1cc2c[n+](C)c3c4ccccc4ccc3c2cc1OC	/	-10	?	?	32µM*	-22%
Cc1ccc(N2C(=O)N3[C@H](c4ccc(F)cc4)[C@@H]4C(=O)N(C5CCCCC5)C(=O)[C@@H]4[C@]3(C)C2=O)cc1	?	-65*	24%	-17%	4%	-2%
O=C(OCc1nnc(-c2ccccc2)o1)c1ccc(CO)cc1	2%	5	-6%	1%	-10%	-12%
Cc1ccc(C)n1C(CC(=O)O)c1ccc(C#N)cc1 (stereo unspecified)	-2%	-5	50µM*	22µM*	79µM*	?
Cc1cccc(C(=O)OCC(=O)N(C)c2ccccc2)c1C	-10%	-8	-7%	-2%	-4%	-27%
COc1cccc(NC(=O)Cn2cc(C(=O)c3ccco3)c3ccccc32)c1	-1%	/	12%	-7%	2%	/
Cc1ccn2c(NC3CCCCC3)c(-c3ccc(C)o3)nc2c1	/	/	19%	/	-1%	/
Cc1nn(C)c2c1c(-c1ccccc1)cc(=O)n2C(C)C(=O)NCCc1ccc(Cl)cc1 (stereo unspecified)	-1%	/	1%	-18%	0%	/
COc1ncccc1C(=O)N1CCCC(C(=O)Nc2cccc(-c3ccc(F)cc3)c2)C1 (stereo unspecified)	/	9	/	-8%	/	-2%
N#Cc1c(NC(=O)c2ccccc2Cl)n(Cc2ccccc2)c2nc3ccccc3nc12	71µM*	-11	20µM*	35µM*	-17%	?

Compound activity: PubChem BioAssay, National Center for Advancing Translational Sciences (NCATS)
